The record followed here is ChEMBL document CHEMBL3988442, “University of Dundee, Small-Polar-MMV Screening Library” (2021).

Molecules are shown by their SMILES. For some assays here: Results with a measured potency or affinity are listed apart.

What all share (set-up): scale not given: direction of the effect not stated beside the values
Test [1] has as its target Protein translocase subunit SecA (Escherichia coli (strain K12)) (UniProt P10408). Nature of the test: Assay to Identify E. coli SecA ATPase Inhibitors. The class given is functional. As to conditions: 30 µM.
Test [2] concerns the target T1, Ubiquitin-activating enzyme e1, putative (Leishmania donovani (strain BPK282A1)) (UniProt E9BSI1).
T1 sequence (whole entry): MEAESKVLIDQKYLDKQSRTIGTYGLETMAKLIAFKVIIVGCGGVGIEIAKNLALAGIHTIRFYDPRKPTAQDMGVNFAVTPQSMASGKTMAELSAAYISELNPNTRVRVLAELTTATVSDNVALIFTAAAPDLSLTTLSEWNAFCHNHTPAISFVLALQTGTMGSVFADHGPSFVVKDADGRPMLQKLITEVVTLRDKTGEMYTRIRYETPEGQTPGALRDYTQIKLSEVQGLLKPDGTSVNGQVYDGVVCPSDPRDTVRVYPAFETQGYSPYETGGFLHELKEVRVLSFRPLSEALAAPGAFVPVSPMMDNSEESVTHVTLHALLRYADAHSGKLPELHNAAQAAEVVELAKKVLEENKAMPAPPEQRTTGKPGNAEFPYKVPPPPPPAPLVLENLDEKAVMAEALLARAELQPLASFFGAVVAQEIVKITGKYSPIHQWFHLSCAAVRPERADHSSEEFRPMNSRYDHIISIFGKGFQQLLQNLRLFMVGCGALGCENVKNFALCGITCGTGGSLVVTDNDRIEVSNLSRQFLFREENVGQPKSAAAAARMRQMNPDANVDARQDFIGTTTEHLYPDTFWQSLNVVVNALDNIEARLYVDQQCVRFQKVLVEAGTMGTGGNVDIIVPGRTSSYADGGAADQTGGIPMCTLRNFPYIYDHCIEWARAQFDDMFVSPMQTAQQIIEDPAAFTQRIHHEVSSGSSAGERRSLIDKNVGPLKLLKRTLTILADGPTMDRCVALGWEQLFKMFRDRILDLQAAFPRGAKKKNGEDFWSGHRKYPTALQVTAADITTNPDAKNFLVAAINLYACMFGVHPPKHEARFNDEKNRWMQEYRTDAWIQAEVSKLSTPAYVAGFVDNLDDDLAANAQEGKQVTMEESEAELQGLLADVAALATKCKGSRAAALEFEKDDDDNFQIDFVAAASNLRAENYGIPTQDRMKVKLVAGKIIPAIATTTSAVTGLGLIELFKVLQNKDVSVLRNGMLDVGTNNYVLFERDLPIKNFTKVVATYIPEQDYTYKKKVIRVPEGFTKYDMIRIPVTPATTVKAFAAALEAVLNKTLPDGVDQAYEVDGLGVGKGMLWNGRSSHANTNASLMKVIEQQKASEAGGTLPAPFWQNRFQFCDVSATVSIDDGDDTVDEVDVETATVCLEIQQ
Kind of test: Leishmania donovani Ubiquitin Activating Enzyme (LdE1). The class given is functional. As to conditions: 30 µM.

Test [3] concerns the target AMP-activated protein kinase, AMPK (Homo sapiens) (UniProt P54646+O43741+P54619+Q9UGJ0+Q9Y478+Q13131+Q9UGI9). Kind of test: AMP-dependent Kinase enzyme assay. An in vitro enzyme assay that detects ADP turnover that is directly proportional to AMPK activity. This uses naive AMPK that is activated during the assay with MK-8722. As to conditions: 30 µM. It is filed as functional.

Test [4] addresses Sialic acid-binding Ig-like lectin 9 (Homo sapiens) (UniProt Q9Y336). Nature of the test: Hs-Siglec9 ALPHAscreen SOP 20170721. Conditions: 10 µM.
Test [5] deals with Trypanosoma cruzi. Kind of test: Trypanosoma cruzi phosphomannomutase and mannose-1-phosphate guanylyltransferase assay. It is filed as functional. Conditions: 10 µM.
For test [6], the target named is T2, Arginase-2, mitochondrial (Homo sapiens) (UniProt P78540).
T2 sequence (whole entry): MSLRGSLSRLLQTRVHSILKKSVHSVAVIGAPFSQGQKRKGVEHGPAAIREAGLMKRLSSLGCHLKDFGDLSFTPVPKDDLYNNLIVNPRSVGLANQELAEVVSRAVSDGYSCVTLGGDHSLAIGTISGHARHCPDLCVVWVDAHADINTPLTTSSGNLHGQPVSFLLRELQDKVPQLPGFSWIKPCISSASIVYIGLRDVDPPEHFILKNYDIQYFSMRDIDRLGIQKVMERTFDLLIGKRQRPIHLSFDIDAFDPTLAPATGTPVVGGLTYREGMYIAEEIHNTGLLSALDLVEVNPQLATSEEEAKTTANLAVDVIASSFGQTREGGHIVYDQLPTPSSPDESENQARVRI
Kind of test: in vitro enzyme assay to detect the production of urea directly proportional to the activity of Arginase II. Note: in the data most compounds retested in dose-response had high values. The class given is functional. Conditions: 33.3 µM.

In test [7] the target is T3, Proteasome subunit beta (Trypanosoma cruzi) (UniProt O96673).
T3 sequence (whole entry): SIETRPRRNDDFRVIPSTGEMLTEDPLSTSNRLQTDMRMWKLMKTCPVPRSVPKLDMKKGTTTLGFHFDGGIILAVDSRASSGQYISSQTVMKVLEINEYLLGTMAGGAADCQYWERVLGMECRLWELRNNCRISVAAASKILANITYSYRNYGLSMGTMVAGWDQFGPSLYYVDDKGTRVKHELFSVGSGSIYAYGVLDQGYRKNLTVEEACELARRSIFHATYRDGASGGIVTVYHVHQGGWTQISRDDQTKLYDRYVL
Nature of the test: Trypanosoma cruzi proteasome chymotrypsin-like activity (TcProtChymo) assay. Note: in the data most compounds retested in dose-response had high values. It is filed as functional. As to conditions: 9.37 µM.

For test [8], the species on record is Homo sapiens. Nature of the test: To identify inhibition of the IFN signalling (Jak-Stat) pathway via expression of an eGFP reporter gene under the control of an IFN-stimulated response element (ISRE) containing MxA promoter. It is filed as functional. As to conditions: 30 µM.
Test [9] addresses T4, Tyrosyl-tRNA synthetase, putative (Trypanosoma cruzi (strain CL Brener)) (UniProt Q4DSP6).
T4 sequence (whole entry): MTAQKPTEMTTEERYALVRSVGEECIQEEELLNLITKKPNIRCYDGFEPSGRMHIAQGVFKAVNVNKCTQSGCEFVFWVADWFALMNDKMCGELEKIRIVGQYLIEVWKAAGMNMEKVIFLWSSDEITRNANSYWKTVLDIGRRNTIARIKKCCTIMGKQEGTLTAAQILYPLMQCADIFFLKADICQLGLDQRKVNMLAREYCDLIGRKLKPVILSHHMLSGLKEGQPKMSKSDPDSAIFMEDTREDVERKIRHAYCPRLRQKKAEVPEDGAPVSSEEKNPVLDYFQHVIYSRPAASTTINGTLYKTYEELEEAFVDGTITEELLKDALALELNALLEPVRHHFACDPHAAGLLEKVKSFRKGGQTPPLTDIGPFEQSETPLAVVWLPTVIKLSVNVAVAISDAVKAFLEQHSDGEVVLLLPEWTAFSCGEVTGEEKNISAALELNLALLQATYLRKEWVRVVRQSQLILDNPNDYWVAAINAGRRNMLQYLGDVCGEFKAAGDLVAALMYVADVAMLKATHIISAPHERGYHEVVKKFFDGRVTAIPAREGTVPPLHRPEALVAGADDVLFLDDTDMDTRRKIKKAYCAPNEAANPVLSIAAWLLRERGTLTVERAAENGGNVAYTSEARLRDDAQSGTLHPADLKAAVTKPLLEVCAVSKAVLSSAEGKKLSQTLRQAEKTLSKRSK
Nature of the test: Trypanosoma cruzi tyrosyl tRNA synthetase (TcYRS) _High Tyrosine SOP. Note: in the data most compounds retested in dose-response had high values. It is filed as functional. Conditions: 30 µM.

The target in test [10] is T4, Tyrosyl-tRNA synthetase, putative (Trypanosoma cruzi (strain CL Brener)). Kind of test: Trypanosoma cruzi tyrosyl tRNA synthetase (TcYRS) SOP. It is filed as functional. As to conditions: 30 µM.
The target in test [11] is Chromo domain-containing protein 1 (Saccharomyces cerevisiae (strain ATCC 204508 / S288c) (Baker's yeast)) (UniProt P32657). Nature of the test: ScCHD-1 Enzyme Inhibition Assay. Note: in the data most compounds retested in dose-response had high values. It is filed as functional. As to conditions: 30 µM.
Chromo domain-containing protein 1 (Saccharomyces cerevisiae (strain ATCC 204508 / S288c) (Baker's yeast)), sequence (P32657 whole entry, the tested form may be a part): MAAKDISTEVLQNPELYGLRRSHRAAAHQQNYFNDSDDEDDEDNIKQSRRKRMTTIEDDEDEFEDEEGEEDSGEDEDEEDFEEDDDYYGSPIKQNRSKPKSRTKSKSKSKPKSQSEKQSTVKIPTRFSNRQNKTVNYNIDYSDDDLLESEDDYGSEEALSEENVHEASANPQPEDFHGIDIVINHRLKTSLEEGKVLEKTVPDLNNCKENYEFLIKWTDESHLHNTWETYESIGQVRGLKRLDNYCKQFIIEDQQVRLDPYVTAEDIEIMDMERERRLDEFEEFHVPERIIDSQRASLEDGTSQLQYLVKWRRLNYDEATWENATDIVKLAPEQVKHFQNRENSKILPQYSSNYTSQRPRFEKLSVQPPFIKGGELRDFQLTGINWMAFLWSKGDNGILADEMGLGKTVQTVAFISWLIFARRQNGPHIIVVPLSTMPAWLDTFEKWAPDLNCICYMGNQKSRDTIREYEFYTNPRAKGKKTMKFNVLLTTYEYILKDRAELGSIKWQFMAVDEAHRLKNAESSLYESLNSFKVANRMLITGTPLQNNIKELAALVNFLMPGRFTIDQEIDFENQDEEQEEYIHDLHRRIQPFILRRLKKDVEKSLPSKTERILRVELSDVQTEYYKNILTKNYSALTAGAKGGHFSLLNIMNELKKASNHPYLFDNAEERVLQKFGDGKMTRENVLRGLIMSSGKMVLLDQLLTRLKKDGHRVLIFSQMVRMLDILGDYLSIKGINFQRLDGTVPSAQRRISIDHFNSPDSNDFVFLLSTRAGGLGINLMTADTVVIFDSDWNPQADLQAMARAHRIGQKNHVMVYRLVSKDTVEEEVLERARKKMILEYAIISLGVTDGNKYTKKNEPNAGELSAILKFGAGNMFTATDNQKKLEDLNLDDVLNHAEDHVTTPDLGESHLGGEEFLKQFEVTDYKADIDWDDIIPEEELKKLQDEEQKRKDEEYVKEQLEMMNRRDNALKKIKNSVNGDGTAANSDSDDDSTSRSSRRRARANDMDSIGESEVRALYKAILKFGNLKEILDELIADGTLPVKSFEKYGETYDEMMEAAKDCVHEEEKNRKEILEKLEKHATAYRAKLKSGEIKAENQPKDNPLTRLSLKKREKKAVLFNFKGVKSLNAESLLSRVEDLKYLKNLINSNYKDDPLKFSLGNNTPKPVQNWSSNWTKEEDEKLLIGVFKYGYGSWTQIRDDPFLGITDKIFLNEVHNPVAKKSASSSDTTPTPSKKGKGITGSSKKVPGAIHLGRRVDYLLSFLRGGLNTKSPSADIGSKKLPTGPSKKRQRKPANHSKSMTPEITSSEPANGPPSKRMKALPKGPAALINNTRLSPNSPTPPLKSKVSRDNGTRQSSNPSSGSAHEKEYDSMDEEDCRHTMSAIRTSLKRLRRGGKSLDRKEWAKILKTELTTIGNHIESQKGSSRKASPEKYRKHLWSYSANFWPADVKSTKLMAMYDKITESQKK

Sialic acid-binding Ig-like lectin 9 (Homo sapiens), sequence (Q9Y336 whole entry): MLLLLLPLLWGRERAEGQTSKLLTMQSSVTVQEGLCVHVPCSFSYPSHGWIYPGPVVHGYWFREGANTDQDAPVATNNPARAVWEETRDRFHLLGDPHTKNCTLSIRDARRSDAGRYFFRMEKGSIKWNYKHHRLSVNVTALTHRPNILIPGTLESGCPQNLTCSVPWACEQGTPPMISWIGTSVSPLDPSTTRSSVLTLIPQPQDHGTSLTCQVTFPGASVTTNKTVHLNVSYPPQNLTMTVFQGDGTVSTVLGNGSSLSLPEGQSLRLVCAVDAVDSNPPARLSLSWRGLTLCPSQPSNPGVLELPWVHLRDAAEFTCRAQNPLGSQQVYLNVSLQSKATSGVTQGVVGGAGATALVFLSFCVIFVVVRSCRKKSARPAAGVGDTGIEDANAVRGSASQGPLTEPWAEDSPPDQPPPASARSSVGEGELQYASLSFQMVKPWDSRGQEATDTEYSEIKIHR
Protein translocase subunit SecA (Escherichia coli (strain K12)), sequence (P10408 whole entry): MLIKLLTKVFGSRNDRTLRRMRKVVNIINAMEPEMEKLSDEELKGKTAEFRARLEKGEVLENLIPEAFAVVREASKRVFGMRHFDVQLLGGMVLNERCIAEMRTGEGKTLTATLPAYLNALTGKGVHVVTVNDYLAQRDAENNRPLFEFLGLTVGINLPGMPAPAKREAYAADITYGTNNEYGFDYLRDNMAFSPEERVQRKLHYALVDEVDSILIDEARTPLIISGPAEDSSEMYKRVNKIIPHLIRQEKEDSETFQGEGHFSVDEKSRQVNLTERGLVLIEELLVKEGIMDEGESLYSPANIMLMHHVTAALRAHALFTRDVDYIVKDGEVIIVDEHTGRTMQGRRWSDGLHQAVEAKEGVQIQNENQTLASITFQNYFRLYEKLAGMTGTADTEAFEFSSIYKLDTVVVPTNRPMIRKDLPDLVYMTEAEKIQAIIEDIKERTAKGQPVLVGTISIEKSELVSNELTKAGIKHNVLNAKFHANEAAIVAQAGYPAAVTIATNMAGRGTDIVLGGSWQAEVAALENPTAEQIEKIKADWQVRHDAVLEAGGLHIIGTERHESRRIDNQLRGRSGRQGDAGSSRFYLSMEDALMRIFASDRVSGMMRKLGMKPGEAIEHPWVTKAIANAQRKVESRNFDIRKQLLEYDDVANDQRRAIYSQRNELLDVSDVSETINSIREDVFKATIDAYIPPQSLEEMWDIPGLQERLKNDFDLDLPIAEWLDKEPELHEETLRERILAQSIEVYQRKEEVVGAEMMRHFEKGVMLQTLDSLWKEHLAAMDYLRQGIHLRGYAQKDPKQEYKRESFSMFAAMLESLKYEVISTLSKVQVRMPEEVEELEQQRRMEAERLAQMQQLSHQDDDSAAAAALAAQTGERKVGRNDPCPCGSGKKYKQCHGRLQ

Regarding `Fc1cnc(N2CCCC3(CN(Cc4ccncc4)CCO3)C2)nc1` (configuration not stated), the Percent Effect is -2.51% in test [1]; 13.3% in [2]; 12.9% in test [3]; -0.573% in test [4]; -2.95% in test [5]; 1.63% in [6]. The Percent Effect is 12.2% in [7]; 8.63% in test [8]; 8.51% in [9]; 16.7% in test [10]; -5.31% in test [11].

With `Cc1nc(C)n(CC2CCCN(Cc3nc(C4CC4)no3)C2)n1` (configuration not stated), the Percent Effect in test [1] was -2.19%; in [2], 21.6%; in test [3], -9.55%; in test [4] it was 4.88%; in test [5], 3.11%; in test [6], -4.41%. Further, the Percent Effect in [7] is 12.8%; in test [8], 2.75%; in test [9], 8.37%; in [10], 23.5%; in [11], -12.5%.

Regarding `CO[C@@H]1CCN(Cc2cnn(C)c2)[C@@H]2CN(Cc3ccco3)C[C@@H]21`, the Percent Effect in test [1] was -5.25%; in test [2], 4%; in test [3], 5.3%; in test [4] it was 4.49%; in test [5] it was -1.38%; in [6], -0.528%. The Percent Effect was 11.8% in [7]; -13.9% in test [8]; 0% in test [9]; 2.56% in test [10]; -0.166% in test [11].

Regarding `Cc1nc(CCN(C)C(=O)C2COc3ccccc3C2)no1` (configuration not stated), the Percent Effect in [1] is -7.54%; in test [2] it was 13%; in test [3] it was -6.34%; in test [4] it was 19.8%; in test [5] it was 8.55%; in [6], 5.52%. The Percent Effect is 16.1% in test [7]; -0.00401% in [8]; 5.38% in test [9]; 13.6% in [10]; -7.23% in [11].

For `CCOCC1CN(C(=O)C2=CCCC2)Cc2cnn(CC)c21` (configuration not stated), the Percent Effect in test [1] was -2.5%; in test [2], 16.2%; in [3] it was -0.303%; in [4], 0.664%; in test [5], 3.62%; in test [6] it was 3.5%. Besides, the Percent Effect in [7] is 19.9%; in test [8], 9.89%; in [9], 3.24%; in [10], 12.8%; in test [11], -2.18%.

For the compound `CS(=O)(=O)CC(=O)N1C[C@H]2CCC[C@@]2(COCc2ccccn2)C1`, the Percent Effect is -1.45% in test [1]; 2.7% in test [2]; -3.2% in [3]; 0.525% in test [4]; -0.88% in test [5]; 11.2% in test [6]. Besides, the Percent Effect in [7] was 26%; in test [8], -5.57%; in test [9], 0%; in test [10], 17.9%; in test [11], 0.642%.

Turning to `Cc1cccc(CNCc2c(C(C)C)nn(C)c2N2CCOCC2)n1`, the Percent Effect in test [1] is -1.17%; in [2], 5.48%; in test [3], -18.3%; in test [4] it was -6.47%; in [5] it was -1.57%; in [6], -8.64%. For the same compound, the Percent Effect in test [7] was 5.68%; in test [8], -8.24%; in test [9] it was 2.15%; in [10] it was 5%; in [11], -2.13%.
